From PubChem
Polio RdRp inh = poliovirus RdRp elongation inhibitors, primary screen, biochemical, fluorescence polarization, total intensity; poliovirus polymerase elongation; active compounds read low; 150,000 compounds, 0.66% hits; % elongation, % (compound at 16.7 µg/mL); Genome polyprotein (Poliovirus type 1 (strain Mahoney)), P03300; AID 588519, 2011; in the data active means % elongation below about 90%
AID504770 = growth inhibition of E. coli YBA685, primary screen, V. cholerae RctB inhibitors; z-score (concentration not given with the values); E. coli YBA685 rctB-dependent plasmid, OD600 growth, 3 h; active compounds read low; 130,000 compounds, 0.27% hits; in the data active means z-score below about -2, passing the limit was not always enough
Mtb MbtI inh = MbtI salicylate synthase inhibitors, primary screen, biochemical, fluorescence intensity; purified MbtI enzyme, fluorescence intensity read-out; AID 493033, 2011; P9WFX0; 100,000 compounds, 0.89% hits; inhibition, % (concentration not given with the values); in the data active means inhibition mostly above about 56%, no sharp cut-off; inactive means mostly below about 77%
Target sequence (P9WFX0 whole entry, looked up): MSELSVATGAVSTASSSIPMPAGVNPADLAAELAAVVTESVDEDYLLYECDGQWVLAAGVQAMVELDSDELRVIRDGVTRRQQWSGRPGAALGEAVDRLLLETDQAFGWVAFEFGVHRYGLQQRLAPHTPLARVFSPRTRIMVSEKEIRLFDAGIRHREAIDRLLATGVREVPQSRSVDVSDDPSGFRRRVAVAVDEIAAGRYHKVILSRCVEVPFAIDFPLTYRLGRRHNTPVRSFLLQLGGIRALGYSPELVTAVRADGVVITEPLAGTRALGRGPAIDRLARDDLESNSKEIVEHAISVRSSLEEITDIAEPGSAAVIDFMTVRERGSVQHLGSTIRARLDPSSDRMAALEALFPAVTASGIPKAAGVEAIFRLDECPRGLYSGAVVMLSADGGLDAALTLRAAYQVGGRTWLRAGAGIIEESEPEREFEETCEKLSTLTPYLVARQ
MenB inh = M. tuberculosis MenB inhibitors, primary screen, biochemical, absorbance; inhibition, % (concentration not given with the values); 100,000 compounds, 0.43% hits; MenB enzyme assay, absorbance read-out; 1,4-dihydroxy-2-naphthoyl-CoA synthase (Mycobacterium tuberculosis (strain ATCC 25618 / …; in the data active means inhibition above about 21%, passing the limit was not always enough
The depositor's hits bear a star; i = inactive; / = no result shown. An excerpt weighted towards active compounds, which were near 1.4% of everything screened.

SMILES	Polio RdRp inh	AID504770	Mtb MbtI inh	MenB inh
CCn1cc(C(=O)NN)c(=O)c2cc(F)c(N3CCCC3)cc21	102	-0.75	-10	0
O=C(Cn1c(C(=O)NCc2ccco2)cc2sccc21)c1ccccc1	104	1.1	12	24*
Nc1scc[n+]1CC(=O)[O-]	99	1.8	4	-21
O=C1/C(=C\c2ccccn2)SC(=S)N1CCc1ccc(Cl)cc1	/	-0.25	/	/
CCCN1CCN(CCCNC(=O)c2cc3c(Cl)nc4ccccc4c3s2)CC1	67*	/	/	/
Cc1c(-c2ccnc(N)n2)cnn1-c1ccccc1	/	-0.6	/	/
Cn1cnc2c1c(=S)[nH]c(=O)n2Cc1ccccc1	82*	-0.9	/	-27
CN(C)C(CNCc1ccc(-n2cnc3ccccc32)cc1)c1ccco1 (centres undefined)	101	1.3	5	32*
CCCc1ccc(OCC(=O)Nc2scc(-c3cccs3)c2C(=O)OC)cc1	74*	/	/	/
CCCOc1ccccc1NC(=O)/C=C/C(N)=O	100	-0.25	100*	/
O=C1CCSC(=O)N1CN1CCN(S(=O)(=O)c2ccc(Cl)cc2)CC1	104	-0.05	-6	-3
Cn1ccnc1S/C=C/C(=O)c1ccc(Cl)cc1	99	-0.3	59*	5
O=C(O)c1ccc(S(=O)(=O)Nc2ccc3oc(=O)sc3c2)cc1	/	-1.5	78*	/
C=C1c2cccc(O)c2C(O)=C2C(=O)C3(O)C(O)=C(C(N)=O)C(=O)C(N(C)C)C3C(O)C12 (centres undefined)	102	-6.9*	38	-20
CCOC(=O)C(Sc1nc2c(c(=O)[nH]1)CCCC2)c1ccccc1 (centres undefined)	/	-0.35	74*	-10
O=C1CSc2nnc(Cn3nnc4ccccc43)n2N1	97	0.5	87*	3
Cc1nc(-c2ccc(/C(N)=N/O)s2)cs1	/	1.5	/	/
CCN(CC)C(=S)C(=O)Nc1cc(C(F)(F)F)cc(C(F)(F)F)c1	86*	0.7	/	-26
CCOc1ccc(C(=O)CSc2nnc(-c3ccco3)c(-c3ccco3)n2)cc1NC(=O)CC	100	1.5	94*	62*
Fc1ccc(-c2nnc(Cl)c3ccccc23)cc1F	100	1.4	1	/
CNC(=O)c1cc(-c2ccc(OC)c(S(=O)(=O)N3CCOCC3)c2)on1	100	0.75	16	-11
O=C(/C=C/c1cccs1)Nc1ccc(-c2nc3ccccc3[nH]2)cc1	/	-0.5	/	/
Nc1nc2ccccc2n1Cc1ccc(Cl)c(Cl)c1	102	-4.2*	/	-16
CC12COC3(C(=O)Nc4ccccc4)CC1CCC32C (centres undefined)	100	0.05	0	58*
O=C1C=CC(=O)N1c1ccccc1F	104	-4.7*	100*	-20
SMILES	Polio RdRp inh	AID504770	Mtb MbtI inh	MenB inh
CC1CC(C)CN(C(=O)c2ccccc2NS(=O)(=O)c2ccc(F)cc2)C1 (centres undefined)	102	-0.15	-9	/
CC(CCc1ccccc1)NC(=O)CCc1nc(-c2ccccc2F)no1 (centres undefined)	/	0.55	/	/
COC(=O)C(F)C(=O)OC	88*	0.8	-1	11
CCOc1cc(CNCC(c2ccc(OC)cc2)N2CCCCC2)ccc1OC(C)C(=O)N(C)C (centres undefined)	99	0.6	-11	49*
Cc1cc2[nH]c(=O)c(=O)[nH]c2cc1S(=O)(=O)NCc1cccs1	100	-0.4	94	1
Cc1ccc(S(=O)(=O)N(O)c2ccc(Cl)cc2)cc1	99	0.25	83*	/
CC(C)Cc1ccc([C@H](C)C(=O)O)cc1	99	/	/	-8
Cc1cc(C)c(S(=O)(=O)N2CCC(C(N)=O)CC2)c(C)c1	/	-0.2	/	/
N#C/C(=C\C=C\c1ccco1)C(N)=S	84*	1.2	68	-58
NC(=O)c1ccc(NC(=O)CSC(=O)c2ccccc2)cc1	102	-0.6	70*	/
N#Cc1cnn2c(-c3ccc(Oc4ccccc4)cc3)ccnc12	/	-0.1	/	/
Cc1ccc(C)c2[nH]c(=O)c(C3NC(=O)c4ccccc4N3)cc12 (centres undefined)	101	-0.15	-29	42*
Cc1cccc(CN2C(=O)c3ccccc3S(=O)(=O)c3ccc(C(=O)NCCN4CCCC4)cc32)c1	/	-0.35	/	/
O=C1CN(Cc2nc3scc(-c4cccs4)c3c(=O)[nH]2)CCN1	98	-0.2	9	-7
Cc1sc2nc3n(c(=O)c2c1-c1ccccc1)CCC3	76*	-2.8	87	-19
COc1ccc(F)cc1S(=O)(=O)Nc1cccc(-c2ccc(N3CCCCCC3)nn2)c1	110	/	/	/
COc1ccc(C2C(C(=O)O)c3ccccc3C(=O)N2Cc2ccc(Cl)cc2)cc1 (centres undefined)	103	0.45	5	5
O=C(CSc1nc2ccccc2c(=O)[nH]1)c1ccc(O)cc1O	104	-0.4	82*	6
COc1cccc(C(O)C(F)(F)F)c1 (centres undefined)	100	0.8	8	29*
COC(=O)C(C)n1nnc2sc(-c3ccccc3)cc2c1=O (centres undefined)	126	/	/	/
CCN1C(=O)CC(OC(C)=O)C1=O (centres undefined)	103	0.2	66*	-17
Cc1cc(C(=O)CSc2nnc(-c3ccc4c(c3)OCO4)o2)c(C)n1C1CCS(=O)(=O)C1 (centres undefined)	103	0.85	10	2
CC(C(=O)N1CCCC1)N1CCN(c2ccc(F)cc2)CC1 (centres undefined)	98	-0.05	-4	41*
CC(NC(=O)c1ccc(-c2ccccc2)cc1)C(=O)O (centres undefined)	103	-1	3	29*
Cc1ccc(C(=O)N2CCN(c3ccccc3F)CC2)cc1S(=O)(=O)N1CCCC1	/	-0.95	/	/
SMILES	Polio RdRp inh	AID504770	Mtb MbtI inh	MenB inh
CCc1nc2ccccc2c(N)c1C	90*	-0.85	/	14
NC(CO)C12CC3CC(CC(C3)C1)C2 (centres undefined)	103	2.5	2	/
O=C(CSc1ccc2c(c1)OCCO2)Nc1ccccc1	99	-0.2	0	-9
O=C(O)CC1C=C(Cl)S(=O)(=O)C1 (centres undefined)	102	0.1	-2	/
CCN(CC)CCNC(=O)c1cc2c(-c3cccc(OC)c3)nn(C)c2s1	83*	/	/	/
CCC(C)[C@@H](CO[C@@H](Cc1ccccc1)C(=O)N[C@@H](CCS(C)(=O)=O)C(=O)OC(C)C)NC[C@@H](N)CS (some centres undefined)	103	/	67*	-13
CN(C)C(CNC(=O)c1ccccn1)c1ccco1 (centres undefined)	101	-0.2	39	-43
O=c1ccc2ccc(Oc3ncccn3)cc2o1	102	-1	-4	6
COc1ccc(-c2nc(COc3ccc(Cl)cc3Cl)no2)cc1	101	-0.85	2	6
CC(NC(=O)c1cc(=O)[nH]c2ccc(S(=O)(=O)N3CCOCC3)cc12)C12CC3CC(CC(C3)C1)C2 (centres undefined)	-9.0*	-0.2	11	-13
N#Cc1c(-c2cccs2)cc(-c2ccc(C(=O)O)cc2)nc1SCc1cccs1	78*	-0.4	/	4
O=C(Nc1ccc2c(c1)OCCO2)C1CCCN(S(=O)(=O)Cc2ccccc2)C1 (centres undefined)	101	1.1	0	56*
COc1ccc(N2CCN(c3cc(=O)n4oc(C)cc4n3)CC2)cc1	106	-0.15	-13	-22
O=c1c(=N\O)/c(=N/O)c(=O)c2ccccc12	60*	-5.3*	25	-12
O=C1C=CC(=O)N1CCc1ccc(Cl)cc1	101	-1.8	100*	-7
